From PubChem BioAssay (NCI)
The panel holds about 83,000 compounds, 20% with a hit somewhere; the sample as a whole holds those more often.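 The test compound was applied at a single concentration to cells in 96-well plates for 48 hours, and percent growth was recorded.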 Unmarked numbers belong to inactive results. Calls of active or inactive are those of the source.

test system: A549/ATCC NSCLC; assay: NCI-60 one-dose screen, 48 h (100 = growth as untreated, 0 = no growth, -100 = all killed); conditions: 10 µM unless noted
Procedure: Growth inhibition of the A549/ATCC human Non-Small Cell Lung tumor cell line is measured as a screen for anti-cancer activity. Cells are grown in 96 well plates and exposed to the test compound for 48 hours. Compounds are tested at a single concentration, which is 10^-5 M for most compounds. The reported endpoint is percent growth (GI% or GIPRCNT), where numbers from 0 - 100% represent growth inhibition, and numbers from -100% - 0 represent cell death. For example, a value of 40 represents 60% growth inhibition. A value of 0 means no net growth occurred over the course of the experiment. A value of -40 indicates 40% of cells at the beginning of the experiment died by the end of the experiment. A value of -100 means all cells are dead at the end of the experiment.
NCI-60 Human Tumor Cell Lines Screen was performed using the standard one-dose NCI protocol, which is described in more detail at https://dtp.cancer.gov/discovery_development/nci-60/default.htm.
Compounds with GIPRCNT values below 10 were considered active. Activity score was based on GIPRCNT using the following formula: […]
Score is 0 for GIPRCNT values of 100 or above, 50 for GIPRCNT values of 0, and 100 for GIPRCNT values of -100.

| SMILES | growth |
| --- | --- |
| Cn1c(NCCc2ccc(O)c(O)c2)nc2c1c(=O)n(Cc1ccc(Br)cc1)c(=O)n2C | 83.9% |
| O=C(/C=C/c1cccc(Cl)c1)c1ccc(O)c(CN2CCN(c3cc4c(cc3F)c(=O)c(C(=O)O)cn4C3CC3)CC2)c1 | 25.8% |
| CC1=C(O)C(=O)C(C(C#N)(C#N)C(C#N)C#N)C1 (stereo not given) | 101% |
| c1ccc(-c2c(-c3ccccc3)[n+](Cc3ccc4ccccc4c3)c(-c3ccc(-c4nc5ccccc5s4)cc3)n2Cc2ccc3ccccc3c2)cc1 | -77.1% (active) |
| CC1(C)CC[C@]2(C(=O)Nc3ccccn3)CC[C@]3(C)C(=CC[C@@H]4[C@@]5(C)C/C(=C/c6cccnc6)C(=O)C(C)(C)[C@@H]5CC[C@]43C)[C@H]2C1 | 27.3% |
| COc1ccc(N=Nc2nccs2)c(O)c1 | 97.2% |
| O=S(=O)(Nc1ccc(OC(F)F)cc1)c1ccc(-c2cnc(C3CC3)o2)cc1 | 60.4% |
| C=C1C(=O)O[C@H]2[C@H]1CC/C(COC(=O)c1cc3cc(OC)ccc3[nH]1)=C\CC[C@@]1(C)O[C@@H]21 | -73.9% (active) |
| COc1ccc(C2CC(c3ccc(Cl)cc3)=NN2/C=C2\SC(=S)N(NC(=O)Cc3ccccc3Nc3c(Cl)cccc3Cl)C2=O)cc1 (stereo not given) | 57.8% |
| NNCCc1ccc(NC(=O)CCCc2ccc(/C=C/C(=O)NO)cc2)cc1 | 76.4% |
| COc1ccc(C(=O)COc2cccc(/C=C3\CSc4ccccc4C3=O)c2)cc1 | 87.4% |
| CC(C)(C)c1cc(C(C)(C)C)cc(S(=O)(=O)Nc2cc3ccccc3cc2C(=O)NCCN)c1 | 38.6% |
| C=C(C)C1CC(O)C2(C)CCCC3C2C1CC(C)C3(C)CC/C(C)=C/C(O)C1CCC(=O)c2c(OC)cc(OC)cc21 (stereo not given) | 30.8% |
| COc1cc(Nc2cc(C)nc(N3CCN(c4ccnc5cc(Cl)ccc45)CC3)n2)cc(OC)c1 | 4.7% (active) |
| Fc1ccc2[nH]cc(SSc3c[nH]c4ccc(F)cc34)c2c1 | 19.3% |
| CCNc1ncnc2c1cnn2C1CCCO1 (stereo not given) | 95.4% |
| COc1ccc(-n2nc(C)c3c(Nc4ccc(NC(=O)Nc5cc(C(F)(F)F)ccc5F)cc4)ncnc32)cc1 | 22.9% |
| O=C(COc1cccc(/C=C2\CSc3ccccc3C2=O)c1)Nc1nccs1 | 95.1% |
| Oc1ccccc1-c1nnc(CNc2ccc(Cl)cc2)o1 | 20.9% |
| Cc1ccc(-c2onc3c(=O)[nH]nc(-c4ccccc4)c23)cc1 | 31.5% |

| SMILES | growth |
| --- | --- |
| CCOC(=O)n1cc(-c2nonc2-c2cn(C)c3ncccc23)c2cc(F)ccc21 | 70.1% |
| NC(=NCCCOc1ccc(Cl)cc1)Nc1ccc(C(F)(F)F)cc1 | 49.4% |
| Cc1nc2c3c(-c4ccccc4)c(-c4ccccc4)oc3ncn2n1 | 101% |
| COc1ccc(NC(=O)c2ccc(/C=C/C(=O)c3ncc[nH]3)cc2)cc1 | 81.5% |
| O=C1NC(=S)N[C@H]1CC(=O)n1cnc2ccccc21 | 105% |
| C=C(C)[C@@H]1CC[C@]2(C(=O)OC)CC[C@]3(C)[C@H](CC[C@@H]4[C@@]5(C)C/C(=C/c6ccc(OC)cc6)C(=O)C(C)(C)[C@@H]5CC[C@]43C)[C@@H]12 | 89.5% |
| C=CC(=O)Nc1cccc(-c2nc(SC)nc(NCCc3ccc(OC)c(OC)c3)c2C#N)c1 | 46.9% |
| Cc1cc(N2CCCCC2)nc(NC2CCCC(Nc3ccnc4cc(Cl)ccc34)C2)n1 (stereo not given) | -23.7% (active) |
| Cc1ccc(C2=NN3C(C2)c2cc(Br)ccc2OC32CCN(Cc3ccccc3)CC2)o1 (stereo not given) | 96.3% |
| COC(=O)[C@@H]1CCCN1C(=O)[C@@H]1CCCN1C(=O)[C@H](Cc1ccccc1)NC(=S)Nc1cc(C(F)(F)F)cc(C(F)(F)F)c1 | 15.6% |
| Cc1ccccc1COc1ccc(-c2onc(C)c2-c2ccc(Cl)cc2)cc1 | 49.3% |
| COc1cc(-c2ccc3c(c2)NC(=O)/C3=C\c2ccc[nH]2)ccc1O | 20.7% |
| CNc1ccc(-c2cc(=O)oc3ccc(Cl)cc23)cc1 | 10.1% |
| C=CC(=O)Nc1cccc(Nc2nc(SC)nc(-c3cccc([N+](=O)[O-])c3)c2C#N)c1 | 7.62% (active) |
| CCN1CCN(c2nc(NCCNc3ccnc4cc(Cl)ccc34)c3ccccc3n2)CC1 | 0.344% (active) |
| CS(=O)(=O)c1ccc(-n2nc(-c3ccc(Br)cc3)c3ccccc3c2=O)cc1 | 97.9% |
| CC(=O)Nc1ccc(-n2c(O)c(/C=N/NC(=O)Cc3ccccc3Nc3c(Cl)cccc3Cl)sc2=S)cc1 | 101% |
| O=C(CN1C(=O)/C(=C/c2ccc(Cl)cc2)SC1=S)NCCCN1CCOCC1 | 104% |
| CC(C)n1c(/C=C/[C@@H](O)C[C@@H](O)CC(=O)O)c(-c2ccc(F)cc2)c2ccccc21 | 61.3% |
| CCOc1nc(-c2ccccc2)cc2c(O)c(C(=O)N/N=C/c3ccc(O)cc3O)[nH]c(=O)c12 | 46.2% |
